# Sampled rows, rich in hits. Any-hit rate of the full collection: about 4.7%.
# TRHR agonist – qHTS for Small Molecule Agonists and Allosteric Enhancers of Human TRH Receptor: Primary Screen for Agonists. Thyrotropin-releasing hormone receptor (Homo sapiens), P34981. TRHR cells, calcium flux fluo-8, FDSS agonist mode. activation, % at 2 µM. 360,000 tested, 0.18% active. AID 493084, 2011
#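 Steps: seed TRHR cells overnight; add fluo-8 no-wash Ca dye, RT 30 min–1.5 h; record 10 s baseline; pin-transfer compounds; monitor fluorescence 1 cycle/s for the agonist window. Calcium increases flag candidate agonists.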
# D1 antagonist – Antagonist of Human D 1 Dopamine Receptor: qHTS; activity change, negative = inhibition, % at 10 µM; AID 504652, 2011; HEK293 TREx D1 cells, calcium flux, dopamine EC80; stronger effect = lower value; 360,000 tested, 3.2% active; in the data active means activity change below about -30%
# Target sequence (P21728 whole entry, looked up): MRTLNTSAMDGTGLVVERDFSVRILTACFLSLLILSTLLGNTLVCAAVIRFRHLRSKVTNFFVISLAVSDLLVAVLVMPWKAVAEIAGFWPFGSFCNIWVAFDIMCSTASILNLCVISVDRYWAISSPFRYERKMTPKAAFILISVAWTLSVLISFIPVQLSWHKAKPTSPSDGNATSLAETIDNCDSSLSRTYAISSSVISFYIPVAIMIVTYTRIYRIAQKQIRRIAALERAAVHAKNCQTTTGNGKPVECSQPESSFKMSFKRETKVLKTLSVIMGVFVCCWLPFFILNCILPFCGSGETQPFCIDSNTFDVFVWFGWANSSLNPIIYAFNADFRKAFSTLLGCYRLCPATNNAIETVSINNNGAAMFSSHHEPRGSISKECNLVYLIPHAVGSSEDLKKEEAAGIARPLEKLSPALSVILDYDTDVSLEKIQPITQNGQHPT
#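 Tetracycline-induced HEK293 Trex D1 cells, force-coupled to calcium, dye-loaded; compounds added and read 180 s, then EC80 dopamine added and calcium flux tracked kinetically another 180 s.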
# D1 agonist – Allosteric Agonists of the Human D1 Dopamine Receptor: qHTS. D(1A) dopamine receptor (Homo sapiens), P21728. activation, % at 2 µM. 360,000 tested, 1% active. HEK293 T-REx D1 cells, calcium flux, agonist mode
#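 Agonism was scored from calcium flux recorded over 180 s (1 read/s) after pintool compound addition, following a 10-cycle baseline. Cells were inducible force-coupled HEK293 TREx D1, plated overnight at 30 C and loaded with no-wash calcium dye.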
# TRHR PAM – qHTS for Small Molecule Agonists and Allosteric Enhancers of Human TRH Receptor: Primary Screen for Enhancers; TRHR cells, fluo-8 calcium fluorescence, EC20 TRH enhancement; AID 493056, 2011; Thyrotropin-releasing hormone receptor (Homo sapiens), P34981; enhancement, % at 2 µM; 360,000 tested, 0.66% active; in the data active means enhancement above about 30%
#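 Enhancer read-out: after compound pinning and an initial kinetic agonist-mode read, an EC20 of TRH (10 nM final) was injected and fluo-8 calcium signal (Ex 480/Em 530) followed at 1 s/cycle for 100 cycles in TRHR-expressing cells.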
# D1 PAM – Potentiators of Human D1 Dopamine Receptor: qHTS | AID 504651, 2011 | 360,000 tested, 0.036% active | D(1A) dopamine receptor (Homo sapiens), P21728 | HEK293 TREx D1 cells, calcium flux, dopamine EC20 potentiation | potentiation, % at 10 µM; in the data active means potentiation above about 30%
# Hits are given with their value; - = inactive; . = not tested or not shown; ! = not active in a repeat. Unless noted, no stated cut-off is given here; in the data, active means activation above about 30%; inactive means the rest.
SMILES,TRHR agonist,D1 antagonist,D1 agonist,TRHR PAM,D1 PAM
COC(=O)CNC(=O)CSc1nnc(-c2ccc(OC)cc2)n1CC(C)C,-,-34,-,-,-
COc1ccc(OC)c(-c2csc(NC(=O)Cc3ccccc3F)n2)c1,-,-,-,32,-
O=C(Oc1coc(CSc2ncccn2)cc1=O)c1ccco1,-,-33,-,-,-
OCCCCNCc1ccc(OCc2ccc(Cl)cc2Cl)cc1,-,-,61,-,-
COc1cccc(C(=O)NCC(=O)OCc2cc(=O)n3c(C)csc3n2)c1,-,-,-,34,-
CC(C)(C)OC(=O)Cc1nnc(-c2cc3ccccc3[nH]2)s1,-,-,-,-,-
COc1cccc(C(=O)Nc2ccc3[nH]ncc3c2)c1,-,-33.6,-,-,-
CC1SC(C)C(=O)N(CC(=O)NCc2ccc(F)cc2)C1=O (configuration not stated),-,-,-,39,-
Clc1ccc(OCCCCN2CCCCC2)cc1,-,-38.7,-,-,-
Cc1ccc(Cl)cc1N1CCN(CCCNC(=O)c2ccc3nc(N4CCCCC4)sc3c2)CC1,-,-,-,-,-
CCC(C)c1ccccc1OCCCNC1CCCC1 (configuration not stated),-,-34,39,-,-
CC(NC(=O)C12CC3CC(CC(C3)C1)C2)c1ccc(F)cc1 (configuration not stated),-,-51,-,-,-
CC(=O)c1c(C)[nH]c(C(=O)COc2cc(C)ccc2C(C)C)c1C,-,-36,-,-,-
CC1(C)CC(=O)C=C(c2cccc(Br)c2)C1,-,.,-,-,-
COc1ccc(N2CCN(C(=O)CCc3c(C)nc4cc(-c5ccc(Cl)cc5)nn4c3C)CC2)cc1,-,-39.1,-,-,-
CCOC(=O)Cn1nc(C)n(-c2ccc(Br)cc2)c1=O,-,-47.6,-,-,-
COc1ccccc1-c1nnc(SC/C(O)=C(\C#N)c2nc3ccccc3[nH]2)n1C1CCCCC1,-,-34,-,-,-
CCC(SC1=NCCS1)C(=O)Nc1ccc(S(N)(=O)=O)cc1 (configuration not stated),-,-46,-,-,-
Cc1c(NC(=O)c2ccc(-c3ccc(F)cc3)o2)cccc1-c1nc2ncccc2o1,-,-,-,-,-
COc1ccc(S(=O)(=O)n2nc(-c3ccco3)nc2NCc2ccc(OC)c(OC)c2)cc1,-,-,-,-,-
Cc1ccc2c(c1)/C(=C/c1ccccc1C)C(=O)N2,-,-31,-,-,-
Cc1cccc(NC(=O)Cn2cc(C(=O)C3CCCCC3)c3ccccc32)c1,-,-30.1,-,-,-
CCOc1ccccc1NC(=O)CCCc1nc(-c2ccccc2Cl)no1,-,-,-,-,-
CCN(CCCNc1ncnc2nc[nH]c12)c1cccc(C)c1,-,-36.1,-,-,-
CCOc1ccc(/C=C2/SC(=S)N(C(C(=O)O)c3ccccc3)C2=O)cc1OCC (configuration not stated),-,-,-,-,-
SMILES,TRHR agonist,D1 antagonist,D1 agonist,TRHR PAM,D1 PAM
O=C(OCc1csc(-c2ccccc2)n1)C1=NN(c2ccccc2)C(=O)CC1,-,-35.9,-,-,-
COc1ccc(OC)c(CNC(=O)C2CCN(c3nc4ccccc4nc3C(F)(F)F)CC2)c1,-,-,-,-,-
O=C(COC(=O)/C=C/c1ccc(Cl)cc1)NC1CCCCCC1,-,-,-,-,-
CCn1cc(/C=C(\NC(=O)c2ccccc2OC)C(=O)N2CCN(C)CC2)c2ccccc21,-,-,-,-,-
O=C(Nc1ccc(O)cc1)/C(=C\C=C\c1ccccc1)NC(=O)c1ccccc1,-,-32,-,-,-
N#Cc1sc2nc(-c3cccs3)cc(-c3ccccc3)c2c1N,-,-,-,-,-
O=C(Nc1nc(-c2ccccc2)cs1)c1cccs1,-,-,-,-,-
CC(=O)Nc1ccc(NC(=O)c2cccc(Oc3ccccc3)c2)cc1,-,-,-,-,-
CN(C)CCN(C(=O)c1ccc2ccccc2c1)c1nc2ccc(F)cc2s1,-,-,-,-,-
CCOc1ccc(CNS(=O)(=O)c2cc(CN3C(=O)c4cccnc4C3=O)ccc2OC)cc1,-,-54,-,-,-
CC(C)N(Cc1nc(-c2ccccc2)no1)C(=O)CN1C(=O)c2ccccc2C1=O,-,-,-,-,-
Cc1ccc(N=C(NOCc2ccc(Cl)cc2Cl)c2nonc2N)c(C)c1,-,-,-,-,-
CCN1C(C(=O)c2ccccc2)=C(OC(=O)COc2ccc(C)cc2)c2ccccc2S1(=O)=O,-,-,-,-,-
COc1ccc(CNC(=O)CSCc2cnn(-c3ccccc3)c2-n2cccc2)cc1OC,-,-34,43,-,-
O=S(=O)(c1ccc(Cl)cc1)c1nc(-c2ccccc2F)oc1NCCCN1CCOCC1,-,-,-,-,-
CCOc1ccc(NC(=O)c2cn(C)c(=O)c3cc(OC)c(OC)cc23)cc1,-,-,-,-,-
Cc1cccc2c1-c1sc(C(=O)N3CCN(c4ccc(F)cc4)CC3)cc1CO2,-,-,-,-,-
Cc1ccc(NC(=O)CN2C(=O)c3ccccc3Sc3ccc(C(=O)N4CCOCC4)cc32)c(Cl)c1,-,-,-,-,-
CC(C)C[C@@H](CN(C)N=O)N(C[C@H](Cc1ccccc1)N(CCc1ccccc1)N=O)N=O,-,-,-,-,-
CC(=O)c1cccc(NS(=O)(=O)c2cc3c(cc2C)NC(=O)CO3)c1,-,-,-,-,-
Nc1nc(CSc2ccc(Cl)cc2)nc(N2CCCCC2)n1,-,-,-,-,-
CCc1ccc(C(=O)c2cn(CC(=O)Nc3cc(OC)ccc3OC)c3nc(C)ccc3c2=O)cc1,-,-49.0,-,-,-
Cc1c(C(=O)NCc2ccccn2)oc2ccc(Br)cc12,-,-,-,-,-
Cc1c(-c2ccccc2)oc2c(C(=O)N3CCN(c4ccccc4F)CC3)cccc2c1=O,-,-,-,-,-
